Among the data in PubChem BioAssay are z-score and composite z-score values, retold here.

Activity calls are given as the source filed them.

The nature of assay [1]: optical density shifts of acrAB sulA E. coli – strain DRC41, OD650, 48 h, E. coli filamentation inducer project, primary screen (AID 1152).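 Further: E. coli MC1000 strain DRC41 lacking acrAB efflux pump and sulA.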 Conditions: higher = more signal, called active from +8 up or from −8 down.
Assay [2] can be described thus: probe aLefty1 binding on compound microarray – biochemical, small-molecule microarray, 635/667 nm fluorescence, primary screen (AID 1153).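 Further: score merges spot fluorescence with signal-to-noise ratio from the scanned slide images.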 Conditions: higher = more signal.
Assay [3] can be described thus: plasmodial surface anion channel blockers, osmotic lysis – cell-based, P. falciparum Indochina, OD700, 1 h, primary screen (AID 1154). Conditions: P. falciparum Indochina infected RBC osmotic lysis, higher = more signal, called active from +8 up or from −8 down.
A short description of assay [4]: plasmodial surface anion channel blockers, osmotic lysis – cell-based, P. falciparum Indochina, OD700, 2 h, primary screen (AID 1155).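 Further: lysis reports solute entry through the parasite surface anion channel PSAC.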 Conditions: P. falciparum Indochina infected erythrocytes, higher = more signal, called active from +8 up or from −8 down.
Assay [5] is described as follows: changes in parasitized red cell lysis, either direction – P. falciparum Indochina, OD700, 3 h, PSAC antagonist project, primary screen (AID 1156). Conditions: P. falciparum-infected erythrocytes, osmotic lysis, higher = more signal, called active from +8 up or from −8 down.
Assay [6] can be described thus: plasmodial surface anion channel blockers, osmotic lysis – cell-based, P. falciparum Indochina, OD700, 18 h, primary screen (AID 1157). Conditions: P. falciparum Indochina infected erythrocytes, osmotic lysis OD700, 18 h; higher = more signal, called active from +8 up or from −8 down.
Assay [7] can be described thus: S6 kinase pathway phospho-S6 level changes – cell-based, A549, cytoblot, luminescence, serum-stimulated, primary screen (AID 1158).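 Further: serum-stimulated A549 lung adenocarcinoma cells; signal is phosphorylated S6 detected by cytoblot immunostaining with HRP secondary.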 Conditions: 5 h, higher = more signal.
Assay [8] addresses NADPH oxidase 2 (Homo sapiens) (UniProt P04839). Nature of the assay: compounds shifting NOX2 Amplex Red fluorescence – cell-based, HEK293-NOX2, PMA-stimulated, NOX inhibitor project, primary screen (AID 1159). Further: test concentration not given here. Particulars: 45 min, higher = more signal, called active from +8 up or from −8 down.
Assay [9] deals with NADPH oxidase 4 (Homo sapiens) (UniProt Q9NPH5). Nature of the assay: compounds shifting NOX4 Amplex Red fluorescence – cell-based, HEK293-NOX4, tetracycline-induced, NOX inhibitor project, primary screen (AID 1160). Conditions: HEK293-NOX4, Amplex Red H2O2 fluorescence, 45 min; higher = more signal, called active from +8 up or from −8 down.
Assay [10] concerns the target NADPH oxidase 5 (Homo sapiens) (UniProt Q96PH1). Nature of the assay: compounds shifting NOX5 Amplex Red fluorescence – cell-based, HEK293-NOX5, NOX inhibitor project, primary screen (AID 1161). Conditions: HEK293-NOX5, ionomycin, 45 min, higher = more signal.
The nature of assay [11]: compound effects on lung adenocarcinoma cell viability – A549, calcein-AM fluorescence, 48 h, basal, profiling panel (AID 1162). Further: test concentration not given here. Conditions: higher = more signal.
Assay [12] can be described thus: compound effects on differentiated 3T3-L1 adipocyte viability – cell-based, 3T3-L1 adipocytes, calcein-AM fluorescence, 48 h, basal, profiling panel (AID 1163). Further: test concentration not given here. Particulars: 3T3-L1 adipocytes viability, higher = more signal.
The nature of assay [13]: compound effects on hepatocellular carcinoma cell viability – HepG2, calcein-AM fluorescence, 48 h, basal, profiling panel (AID 1164). Further: test concentration not given here. Particulars: higher = more signal.
Assay [14] can be described thus: compound effects on multiple myeloma cell viability – MM1S, calcein-AM fluorescence, 48 h, basal, profiling panel (AID 1165).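 Further: viability of MM1S multiple myeloma cells under basal unstimulated conditions; test concentration not given here.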 Particulars: higher = more signal.
The nature of assay [15]: calcein-AM signal in unstimulated myeloma cells – cell-based, calcein-AM fluorescence, 48 h, PK04 Diversity Set, profiling panel (AID 1166).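 Further: cells grown under basal conditions without added stimulus; test concentration not given here.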 Particulars: RPMI8226 myeloma viability, higher = more signal.
Assay [16] in a line: JC-1 mitochondrial signal, unstimulated HepG2 cells – cell-based, JC-1 fluorescence, 24 h, 100 nL compound, profiling panel (AID 1167). Further: test concentration not given here. Conditions: HepG2 mitochondrial potential, higher = more signal.
The nature of assay [17]: JC-1 mitochondrial signal, unstimulated adipocytes – cell-based, JC-1 fluorescence, 3T3-L1 adipocytes, 24 h, 100 nL compound, profiling panel (AID 1168). Further: test concentration not given here. Conditions: JC-1 mitochondrial fluorescence, higher = more signal, called active from +8 up or from −8 down.
Assay [18] in a line: JC-1 mitochondrial signal, unstimulated myeloma cells – cell-based, JC-1 fluorescence, RPMI8226, 24 h, 100 nL compound, profiling panel (AID 1169). Further: test concentration not given here. Conditions: JC-1 mitochondrial potential fluorescence, higher = more signal.
Assay [19] in a line: JC-1 mitochondrial signal, unstimulated MM1S myeloma – cell-based, JC-1 fluorescence, 24 h, 100 nL compound, profiling panel (AID 1170). Further: test concentration not given here. Conditions: MM1S mitochondrial potential, higher = more signal.
Assay [20] can be described thus: resazurin metabolic signal in A549 cells – cell-based, resazurin fluorescence, 24 h, PK04 Diversity Set, profiling panel (AID 1171). Further: test concentration not given here. Conditions: A549 viability, higher = more signal, called active from +8 up or from −8 down.

Chain of NADPH oxidase 4 (Homo sapiens) (Q9NPH5 whole entry, looked up): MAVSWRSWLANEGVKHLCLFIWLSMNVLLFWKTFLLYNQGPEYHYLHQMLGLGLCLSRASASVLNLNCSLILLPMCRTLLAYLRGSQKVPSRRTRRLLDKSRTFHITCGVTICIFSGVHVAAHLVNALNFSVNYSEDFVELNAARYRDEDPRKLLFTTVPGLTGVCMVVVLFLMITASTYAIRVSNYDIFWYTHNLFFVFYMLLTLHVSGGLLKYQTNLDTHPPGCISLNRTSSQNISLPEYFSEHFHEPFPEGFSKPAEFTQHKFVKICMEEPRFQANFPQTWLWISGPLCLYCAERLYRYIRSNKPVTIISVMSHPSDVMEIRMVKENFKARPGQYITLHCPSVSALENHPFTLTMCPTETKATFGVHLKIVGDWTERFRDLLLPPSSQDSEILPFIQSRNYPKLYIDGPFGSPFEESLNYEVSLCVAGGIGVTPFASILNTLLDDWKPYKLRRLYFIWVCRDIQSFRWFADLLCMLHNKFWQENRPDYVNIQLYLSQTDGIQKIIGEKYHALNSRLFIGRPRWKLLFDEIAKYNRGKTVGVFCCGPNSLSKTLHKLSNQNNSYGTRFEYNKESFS
Chain of NADPH oxidase 2 (Homo sapiens) (P04839 whole entry, looked up): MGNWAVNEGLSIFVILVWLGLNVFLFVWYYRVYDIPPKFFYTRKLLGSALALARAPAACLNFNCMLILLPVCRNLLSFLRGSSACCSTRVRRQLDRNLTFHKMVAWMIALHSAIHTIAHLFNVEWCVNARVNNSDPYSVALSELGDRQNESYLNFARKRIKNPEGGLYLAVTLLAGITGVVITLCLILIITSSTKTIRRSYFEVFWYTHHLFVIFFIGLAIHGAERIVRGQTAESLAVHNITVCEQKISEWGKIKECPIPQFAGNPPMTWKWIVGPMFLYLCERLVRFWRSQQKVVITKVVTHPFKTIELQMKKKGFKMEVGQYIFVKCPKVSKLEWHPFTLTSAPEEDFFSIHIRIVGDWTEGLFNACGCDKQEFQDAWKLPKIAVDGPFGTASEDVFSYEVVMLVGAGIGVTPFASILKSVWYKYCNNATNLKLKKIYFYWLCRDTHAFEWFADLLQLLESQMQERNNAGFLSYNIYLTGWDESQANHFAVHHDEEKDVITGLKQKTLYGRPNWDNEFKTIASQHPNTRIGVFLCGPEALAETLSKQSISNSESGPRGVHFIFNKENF
Chain of NADPH oxidase 5 (Homo sapiens) (Q96PH1 whole entry, looked up): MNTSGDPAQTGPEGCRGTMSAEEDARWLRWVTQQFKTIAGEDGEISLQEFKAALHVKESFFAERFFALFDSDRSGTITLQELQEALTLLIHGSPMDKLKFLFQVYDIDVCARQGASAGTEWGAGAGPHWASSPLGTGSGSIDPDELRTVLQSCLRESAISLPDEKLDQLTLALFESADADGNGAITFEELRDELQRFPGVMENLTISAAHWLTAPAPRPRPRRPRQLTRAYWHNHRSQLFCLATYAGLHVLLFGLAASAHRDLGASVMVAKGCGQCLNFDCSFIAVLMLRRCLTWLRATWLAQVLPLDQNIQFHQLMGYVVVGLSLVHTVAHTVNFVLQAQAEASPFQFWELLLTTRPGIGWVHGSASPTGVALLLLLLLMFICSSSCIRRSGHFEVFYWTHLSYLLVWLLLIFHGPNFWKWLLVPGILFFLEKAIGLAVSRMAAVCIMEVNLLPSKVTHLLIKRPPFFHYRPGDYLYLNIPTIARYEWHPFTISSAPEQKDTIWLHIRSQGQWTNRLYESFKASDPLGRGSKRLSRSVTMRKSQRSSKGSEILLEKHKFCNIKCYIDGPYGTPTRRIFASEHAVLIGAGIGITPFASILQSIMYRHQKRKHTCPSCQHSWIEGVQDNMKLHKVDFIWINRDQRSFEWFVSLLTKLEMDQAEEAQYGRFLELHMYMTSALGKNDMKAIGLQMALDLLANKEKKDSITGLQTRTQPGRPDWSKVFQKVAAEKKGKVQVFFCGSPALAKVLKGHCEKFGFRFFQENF

For the compound `[N-]=[N+]=NCc1ccccc1C[C@]1(C(=O)N2CCOCC2)N=C(c2ccc(OCCCO)cc2)O[C@H]1c1ccccc1CN=[N+]=[N-]`, the z-score in [1] was 0.341 (inactive); in [3], 17.5 (active); in [4], 3.97 (inactive); in assay [5] it was 2.79 (inactive); in assay [6] it was 1.15 (inactive); in assay [7], 1.02. For the same compound, the z-score in [8] was -0.647 (inactive); in [9], 0.782 (inactive); in assay [10], 2.13; in assay [11] it was 0.869; in [12], 0.577; in assay [13], 0.74. Also, the z-score is -1.47 in [14]; -2.29 in assay [15]; 1.24 in [16]; 1.04 (inactive) in assay [17]; -1.18 in assay [18]; 0.233 in assay [19]. In addition, the z-score in assay [20] was -0.768 (inactive). In addition, in assay [2], the composite z-score turned out to be 1.15.

For `C[N+](C)(C)CCCC[C@@H]1NC(=O)[C@H]2C[C@@H](C(=O)NCCCCCNC(=O)CS)[C@@H](c3ccc(O)cc3)N2C1=O`, the z-score in assay [1] is 1.65 (inactive); in assay [3], 0.105 (inactive); in assay [4] it was -0.38 (inactive); in [5], -0.364 (inactive); in assay [6] it was -2.52 (inactive); in [7], 1.46. Moreover, the z-score in assay [8] is 0.236 (inactive); in [9] it was 0.335 (inactive); in [10] it was 1.52; in assay [11], 0.809; in [12] it was -0.464; in assay [13], 0.664. Besides, the z-score in [14] was 0.949; in [15], -1.51; in assay [16], 1.45; in [17], -0.0341 (inactive); in assay [18] it was 0.287; in [19], -0.013. Further, in assay [20], the z-score is -0.567 (inactive). For the same compound, in [2], the composite z-score was -0.0162.

For `CN(C)C(=O)[C@@]1(CCS(=O)(=O)c2ccccc2)N=C(c2ccc(OCCCO)cc2)O[C@H]1c1ccccc1N=[N+]=[N-]`, the z-score was 0.395 (inactive) in assay [1]; 28.1 (active) in assay [3]; 27.4 (active) in [4]; 1.78 (inactive) in assay [5]; 2.09 (inactive) in assay [6]; -0.76 in [7]. In addition, the z-score was -2.01 (inactive) in assay [8]; -0.478 (inactive) in assay [9]; -0.984 in [10]; 0.137 in assay [11]; -0.471 in assay [12]; 1.27 in assay [13]. Also, the z-score in assay [14] was -1.68; in assay [15], -0.941; in assay [16], 0.121; in assay [17], -0.477 (inactive); in assay [18], -1.32; in assay [19] it was -0.591. Further, the z-score in assay [20] is -0.217 (inactive). The compound further returned a composite z-score in [2] of -0.148.

As to `COCCOC(=O)N1C(=O)[C@@]2(c3cc(C#CC4=CCCCC4)ccc31)[C@H](c1ccccc1OCCO)N1[C@H](c3ccccc3)[C@H](c3ccccc3)OC(=O)[C@H]1[C@@H]2C(N)=O`, the z-score in assay [1] is 1.97 (inactive); in assay [3], 2.66 (inactive); in assay [4], 0.298 (inactive); in assay [5], -0.714 (inactive); in assay [6], -0.0482 (inactive); in assay [7] it was 2.22. Also, the z-score was 1.77 (inactive) in [8]; 0.548 (inactive) in [9]; -0.172 in [10]; -1.13 in assay [11]; 2.16 in assay [12]; -2.29 in [13]. Besides, the z-score is -3.11 in assay [14]; -4.02 in assay [15]; -0.985 in [16]; 0.686 (inactive) in assay [17]; -0.96 in assay [18]; -1.85 in assay [19]. Moreover, in assay [20], the z-score was -1.35 (inactive). Moreover, the composite z-score in [2] is -0.0611.

In the case of `CC#CCO[Si](C#CCCCCCC)(C(C)C)C(C)C`, the z-score in [1] was 0.323 (inactive); in assay [3], 0.0926 (inactive); in assay [4] it was -0.607 (inactive); in assay [5], -1.09 (inactive); in assay [6], 0.283 (inactive); in assay [7] it was 0.393. The z-score in [8] is -1.27 (inactive); in assay [9], -0.681 (inactive); in [10], -3.5; in [11], -0.5; in [12], -0.381; in assay [13], -0.23. The z-score in [14] is -1.52; in assay [15], -1.03; in assay [16] it was -1.15; in assay [17], -0.552 (inactive); in assay [18], -0.69; in assay [19], -1.3. For the same compound, the z-score in assay [20] is 0.518 (inactive). The compound further gave a composite z-score in assay [2] of -0.0501.

Turning to `COC(=O)[C@@]1(Cc2ccc(F)cc2)[C@H]2c3cc(C(=O)N(C)C)n(CCn4cc([N+](=O)[O-])nc4C)c3C[C@H]2CN1C(=O)c1ccccc1`, the z-score in assay [1] was -2.34 (inactive); in [3] it was 0.496 (inactive); in assay [4], 0.288 (inactive); in assay [5], 0.0718 (inactive); in assay [6] it was 0.544 (inactive); in assay [7] it was 0.0938. The z-score in [8] was 0.762 (inactive); in assay [9] it was -0.00316 (inactive); in assay [10], -0.683; in assay [11], -0.771; in assay [12], -0.417; in assay [13] it was 0.346. Besides, the z-score in assay [14] was -0.737; in [15] it was 0.211; in [16], 0.443; in assay [17] it was -0.596 (inactive); in assay [18], 0.0282; in assay [19], -0.54. For the same compound, the z-score in assay [20] was -0.792 (inactive). Besides, the composite z-score in assay [2] came out at 0.0861.

On to `C=CCNC(=O)[C@H]1[C@@H]2C(=O)O[C@@H](c3ccccc3)[C@@H](c3ccccc3)N2[C@@H](c2ccccc2OCCO)[C@]12C(=O)N(C(=O)OCCOC)c1ccccc12`, for which the z-score is -0.557 (inactive) in assay [1]; 2.31 (inactive) in [3]; 1.1 (inactive) in assay [4]; -0.337 (inactive) in [5]; 0.973 (inactive) in assay [6]; 0.015 in [7]. The z-score in [8] is 1.14 (inactive); in assay [9], 0.676 (inactive); in assay [10], 0.348; in [11] it was -1.25; in [12] it was -0.575; in assay [13], -1.3. The z-score in [14] is -3.05; in assay [15], -3.82; in [16] it was 0.387; in assay [17] it was -0.49 (inactive); in [18], -0.919; in [19] it was -1.19. Also, the z-score in [20] is -1.04 (inactive). Moreover, the composite z-score in assay [2] came out at 0.162.

As to `CC(C)C[C@@H]1NC(=O)[C@@]23C(=O)N[C@@H](Cc4ccccc4)C2[C@H](C)[C@@]2(C)O[C@H]2C3/C=C/C/C=C\CNC(=O)[C@@H](CC(C)C)NC1=O` (stereo not given in full), the z-score in assay [1] was -0.664 (inactive); in assay [3], 1.44 (inactive); in assay [4] it was -0.172 (inactive); in assay [5], 0.0094 (inactive); in [6] it was -0.0134 (inactive); in assay [7], 0.0885. In addition, the z-score in assay [8] was 0.063 (inactive); in assay [9], 0.41 (inactive); in assay [10], -3.22; in assay [11], 0.939; in assay [12] it was 0.703; in assay [13], -0.293. Moreover, the z-score was -0.549 in assay [14]; -0.361 in assay [15]; -0.046 in assay [16]; -0.618 (inactive) in [17]; -0.955 in [18]; 1.28 in [19]. In [20], the z-score is 1.31 (inactive). Also, the composite z-score in assay [2] stood at 0.0774.
